Where “and” joins values, the source holds several entries; their conditions need not be identical. Identical values can stand only once. Results filed as inconclusive are left out. A call without a number means that no potency is given here. Values without a mark were called inactive. Calls of active or inactive are those of the source. The call rests on the fitted dose curve; in most records, active means well fitted curve in the direction sought with a large enough effect; inconclusive means small, poorly fitted or top-dose-only effect, or another doubt; inactive means no such curve, though single readings can be large; an effect the other way counts as inactive or inconclusive.
What was measured:
[1] = target: Cytochrome P450 3A7 (Homo sapiens) (UniProt P24462); assay: Cytochrome P450 family 3 subfamily A member 7 (CYP3A7) small molecule antagonists: luciferase biochemical qHTS assay (AID 1963596); further: nearly all actives have a fitted effect of over 40% in size
Sequence of Cytochrome P450 3A7 (Homo sapiens) (P24462 whole entry, looked up): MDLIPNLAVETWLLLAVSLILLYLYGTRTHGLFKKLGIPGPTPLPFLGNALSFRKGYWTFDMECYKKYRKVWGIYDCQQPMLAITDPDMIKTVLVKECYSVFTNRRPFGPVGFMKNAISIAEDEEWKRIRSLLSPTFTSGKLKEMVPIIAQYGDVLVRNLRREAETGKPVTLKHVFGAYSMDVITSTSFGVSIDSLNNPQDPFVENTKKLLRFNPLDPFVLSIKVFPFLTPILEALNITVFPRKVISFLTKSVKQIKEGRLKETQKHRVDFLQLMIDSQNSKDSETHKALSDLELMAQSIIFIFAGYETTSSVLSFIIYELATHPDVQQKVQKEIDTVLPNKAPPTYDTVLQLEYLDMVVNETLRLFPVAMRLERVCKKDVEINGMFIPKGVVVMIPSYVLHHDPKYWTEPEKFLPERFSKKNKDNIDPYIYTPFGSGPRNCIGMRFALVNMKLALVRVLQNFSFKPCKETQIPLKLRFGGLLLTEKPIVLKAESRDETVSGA
How it was run: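 Compounds were screened in qHTS format for interference with CYP3A7 turnover of a proluciferin substrate. Reactions ran 1 h at room temperature after NADPH regeneration solution was added, then luciferin product was detected by luminescence.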

[2] = Viability qHTS for spleen associated tyrosine kinase inhibitor (SYKi) naive MV4-11 cells (AID 1963823); further: nearly all actives have a fitted effect of over 40% in size; further: potency means the concentration at half of the fitted maximal effect
How it was run: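 Read-out: CellTiter-Glo luminescence. Exposure: 72 hr, 37 C, 5% CO2, 95% humidity. Cells: MV4-11 without SYK inhibitor history, 500/well, qHTS format.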

[3] = Viability qHTS for spleen associated tyrosine kinase inhibitor (SYKi) drug resistant MV4-11 cells (AID 1963824); further: nearly all actives have a fitted effect of over 35% in size; further: potency means the concentration at half of the fitted maximal effect
How it was run: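 CellTiter-Glo luminescence, read 10 min after reagent addition, reports viability after a 72 hr compound exposure. Cells are an MV4-11 line made resistant to SYK inhibition, seeded at 500 per well onto compound-containing plates.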

[4] = Cellular viability qHTS for adrenocortical cancer (ACC) cell line SW-13 (AID 1963989); conditions: SW-13 ACC cells viability, CellTiter-Glo, 48 h; activity (max response): hits give low values; further: nearly all actives have a fitted effect of over 65% in size; further: potency means the concentration at half of the fitted maximal effect;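 on activity (max response): cells grown in serum-free medium with ITS supplement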
How it was run: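 Viability was read as CellTiter-Glo luminescence after 48 h compound treatment (up to 46 uM final) of SW-13 cells grown serum-free; titration curves were fit with a four-parameter logistic model to give IC50 and efficacy.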

[5] = Cellular viability qHTS for adrenocortical cancer (ACC) cell line NCI-H295R (AID 1963990); further: nearly all actives have a fitted effect of over 60% in size; further: potency means the concentration at half of the fitted maximal effect
How it was run: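 CellTiter-Glo ATP luminescence, read 48 h after compound addition, measured viability of NCI-H295R adrenocortical cells grown serum-free with ITS. Final concentrations spanned up to 46 uM. Data normalized to DMSO and doxorubicin, fitted for IC50 and maximal response.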

SMILES: CN1CC(=O)NC1=N
- Potency [1]: inactive
- Potency [2]: inactive
- Potency [3]: inactive
- activity (max response) [4]: 5.44%
- Potency [5]: inactive

SMILES: C[N+]1(C)CCC(=C(c2ccccc2)c2ccccc2)CC1
- Potency [1]: inactive
- Potency [2]: inactive
- Potency [3]: inactive
- activity (max response) [4]: -4.49%
- Potency [5]: inactive

SMILES: CN1Cc2cc(C(=O)N3CCC(C4CCNCC4)CC3)ccc2N[C@@H](CC(=O)O)C1=O
- Potency [1]: inactive
- Potency [2]: inactive
- Potency [3]: inactive
- activity (max response) [4]: 10.2%
- Potency [5]: inactive

SMILES: C[C@@]12C(=O)OC(=O)[C@]1(C)C1CCC2O1
- Potency [1]: inactive
- Potency [2]: 2.66 µM (active)
- Potency [3]: 2.99 µM (active)
- Potency [4]: 7.31 µM (active)
- Potency [5]: 2.31 µM (active)

SMILES: CN(C)CCN(Cc1cccs1)c1ccccn1
- Potency [1]: inactive
- Potency [2]: inactive
- Potency [3]: inactive
- activity (max response) [4]: 15.3%
- Potency [5]: inactive

SMILES: COC(=O)c1ccccc1C(=O)c1ccc(OCCN2CCCCC2)cc1
- Potency [1]: inactive
- Potency [2]: inactive
- Potency [3]: inactive
- activity (max response) [4]: -0.425%
- Potency [5]: inactive

SMILES: CC[C@@]1(c2ccccc2)NC(=O)N(C)C1=O
- Potency [1]: inactive
- Potency [2]: inactive
- Potency [3]: inactive
- activity (max response) [4]: 8.31%
- Potency [5]: inactive

SMILES: CC(=O)O[C@@H]1CC2C3CCc4cc(OC(=O)c5ccccc5)ccc4C3CCC2(C)[C@H]1OC(C)=O (stereo not given in full)
- Potency [1]: inactive
- Potency [2]: inactive
- Potency [3]: inactive
- activity (max response) [4]: 3.65%
- Potency [5]: inactive

SMILES: Nc1nnnn1-c1ccccc1
- Potency [1]: inactive
- Potency [2]: inactive
- Potency [3]: inactive
- activity (max response) [4]: 1.62%
- Potency [5]: inactive

SMILES: O=C(O)CC(O)C(=O)O (stereo not given)
- Potency [1]: inactive
- Potency [2]: inactive
- Potency [3]: inactive
- activity (max response) [4]: 12.9%
- Potency [5]: inactive

SMILES: NC(Cc1ccc(Cl)cc1)C(=O)O (stereo not given)
- activity change, negative = inhibition [1]: -2.28% [at 0.91 µM]
- viability (% of control) [2]: 87.6% [at 0.588 µM]
- viability, % of control [3]: 93.1% [at 0.588 µM]
- activity (max response) [4]: -3.09%
- activity change, negative = viability loss [5]: -11% [at 0.587 µM]

SMILES: CC(=O)CCC(=O)O
- Potency [1]: inactive
- Potency [2]: inactive
- Potency [3]: inactive
- activity (max response) [4]: 9%
- Potency [5]: inactive

SMILES: CN(C)C(=O)Oc1ccc[n+](C)c1
- Potency [1]: inactive
- Potency [2]: inactive
- Potency [3]: inactive
- activity (max response) [4]: 13.3%
- Potency [5]: inactive

SMILES: Cc1nc(-c2ccc(Cl)cc2)oc1COC(C)(C)C(=O)O
- Potency [1]: inactive
- Potency [2]: inactive
- Potency [3]: inactive
- activity (max response) [4]: -4.84%
- Potency [5]: inactive

SMILES: CN(C)CCC(c1ccccc1)c1ccccn1 (stereo not given)
- Potency [1]: inactive
- Potency [2]: inactive
- Potency [3]: inactive
- activity (max response) [4]: 13.1%
- Potency [5]: inactive

SMILES: O=c1ccn([C@@H]2O[C@H](CO)[C@@H](O)[C@H]2O)c(=O)[nH]1
- Potency [1]: inactive
- Potency [2]: inactive
- Potency [3]: inactive
- activity (max response) [4]: -5.6%
- Potency [5]: inactive

SMILES: Cc1ccc(-c2ccccc2C#N)cc1
- Potency [1]: inactive
- Potency [2]: inactive
- Potency [3]: inactive
- activity (max response) [4]: 12.9%
- Potency [5]: inactive

SMILES: COc1ccc(C(=O)N2CCN(CC(=O)N3CCOCC3)CC2)cc1
- Potency [1]: inactive
- Potency [2]: inactive
- Potency [3]: inactive
- activity (max response) [4]: 8.16%
- Potency [5]: inactive

SMILES: O=C(O)Cc1cccc2ccccc12
- Potency [1]: inactive
- Potency [2]: inactive
- Potency [3]: inactive
- activity (max response) [4]: 3.96% and 12.8%
- Potency [5]: inactive

SMILES: CC(=O)NCc1c(I)c(NC(C)=O)c(I)c(C(=O)O)c1I
- Potency [1]: inactive
- Potency [2]: inactive
- Potency [3]: inactive
- activity (max response) [4]: 13.2%
- Potency [5]: inactive

SMILES: Nc1ccc(/C=C/c2ccc(N)cc2S(=O)(=O)O)c(S(=O)(=O)O)c1
- activity change, negative = inhibition [1]: 6.59% [at 0.91 µM]
- viability (% of control) [2]: 106% [at 0.588 µM]
- viability, % of control [3]: 94.1% [at 0.588 µM]
- activity (max response) [4]: 11.4%
- activity change, negative = viability loss [5]: -9.73% [at 0.587 µM]

SMILES: Cc1nnc(C(C)C)n1C1CC2CCC(C1)N2CC[C@H](NC(=O)C1CCC(F)(F)CC1)c1ccccc1 (stereo not given in full)
- Potency [1]: inactive
- Potency [2]: inactive
- Potency [3]: inactive
- activity (max response) [4]: 2.32%
- Potency [5]: inactive

SMILES: CC(=O)Nc1cccc(O)c1
- Potency [1]: inactive
- Potency [2]: inactive
- Potency [3]: inactive
- activity (max response) [4]: -1.77%
- Potency [5]: inactive

SMILES: O=C(O)C1CCC1
- Potency [1]: inactive
- Potency [2]: inactive
- Potency [3]: inactive
- activity (max response) [4]: 11.6%
- Potency [5]: inactive

SMILES: Nc1nc(=O)n([C@@H]2O[C@H](CO)[C@@H](O)[C@@H]2F)cc1I
- Potency [1]: inactive
- Potency [2]: inactive
- Potency [3]: inactive
- activity (max response) [4]: 8.37%
- Potency [5]: inactive

SMILES: CC(=O)Nc1ccn(C2COC(COC(=O)c3ccccc3)O2)c(=O)n1 (stereo not given)
- Potency [1]: inactive
- Potency [2]: 2.31 µM (active)
- Potency [3]: 1.64 µM (active)
- activity (max response) [4]: -9.44%
- Potency [5]: inactive

SMILES: CCCN(CCC)S(=O)(=O)c1ccc(C(=O)O)cc1
- Potency [1]: inactive
- Potency [2]: inactive
- Potency [3]: inactive
- activity (max response) [4]: 9.34%
- Potency [5]: inactive

SMILES: NCCc1ccn[nH]1
- Potency [1]: inactive
- Potency [2]: inactive
- Potency [3]: inactive
- activity (max response) [4]: 3.59%
- Potency [5]: inactive

SMILES: O=C(COCC(=O)N1CCN(C(c2ccccc2)c2ccccc2)CC1)Nc1ccc(Cl)cc1C(=O)O
- Potency [1]: inactive
- Potency [2]: inactive
- Potency [3]: inactive
- activity (max response) [4]: -10.1%
- Potency [5]: inactive

SMILES: O=C(O)c1ccccc1O
- Potency [1]: inactive
- Potency [2]: inactive
- Potency [3]: inactive
- activity (max response) [4]: 13.2%
- Potency [5]: inactive

SMILES: CC(C)C(=O)c1c(C(C)C)nn2ccccc12
- Potency [1]: inactive
- Potency [2]: inactive
- Potency [3]: inactive
- activity (max response) [4]: 11.5%
- Potency [5]: inactive
